Screening results deposited in PubChem by National Center for Advancing Translational Sciences (NCATS).
The entries come from a sample that favours hits as a whole.
Pf Dd2 growth = qHTS Primary assay for Inhibitors of Plasmodium falciparum Dd2 growth in vitro; P. falciparum Dd2 growth, SYBR Green, 72 h; Potency, µM (titrated, usually from 28.9 µM), usual class: inhibitors; 4.3% of 120,000 active; AID 1347417, 2020; active means well fitted inhibition curve with a large enough effect; further: nearly all actives have a fitted effect of over 65% in size
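Readout: SYBR Green fluorescence, 485 nm excitation, 535 nm emission, after ~16 h lysis at 37C. Before that, Dd2-infected red cells (2.5% hematocrit) grew 72 h with compound, 29 uM top final concentration.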
Of the large screens only hits and unclear results are named; the others gave an inactive call.

COc1ccc(C(=O)N2CCC3(C2)C(=O)N(Cc2ccccc2)c2ccccc23)cc1 (stereo not given)	none
COc1ccc(NC(=O)N[C@H]2C[C@@H](c3nc(-c4ccc(F)cc4)no3)N(C)C2)cc1	none
Cc1ccc(N2CCN(C(=O)c3cnn(-c4ccc(C)c(C)c4)c3C3CCNCC3)CC2)c(C)c1	Pf Dd2 growth 5.62µM
CCCCC(=O)OC1=C(C(=O)c2ccccc2)N(CCC)S(=O)(=O)c2ccccc21	none
COCC(=O)N[C@@H]1CN(Cc2cccc(OC)n2)CC[C@@H]1CO	none
O=C(C[C@@H]1C[C@H]2O[C@H](CNC3CCC(F)(F)CC3)[C@@H](O)[C@H]2O1)N1CCOCC1	none
COc1ccc(Cn2c(C3CCN(C(=O)c4ccc(OC)cc4)CC3)n[nH]c2=O)cc1	none
Cc1cc(C)n(-c2nc3ccccc3nc2Nc2ccc(Cl)cc2Cl)n1	none
O=C(Nc1ccc(Cl)c(-c2nc3cc(Cl)ccc3o2)c1)c1cc2ccccc2o1	none
O=C(Nc1cc(Cl)cc(Cl)c1)c1ccc(F)c(S(=O)(=O)N2CCCC2)c1	none
CC(C)C[C@@H]1N[C@H](C(=O)NCCN(C)C)Cc2cn(Cc3ccccn3)c3cccc1c23	none
Cc1cccc(CN2C(=O)c3ccccc3Sc3ccc(C(=O)N4CCCC4)cc32)c1	Pf Dd2 growth 14µM
Cn1nnnc1C1CCCN(C(=O)NCc2ccccc2)C1 (stereo not given)	none
CN(CC1CCOCC1)C(=O)Nc1cc(F)cc(F)c1	none
COCCCNC(=O)CSc1nc2cc(OC)c(OC)cc2c2nc(-c3ccccc3)nn12	none
CCn1nccc1C(=O)N1CC[C@H]2C(=O)NCCCCCCN(Cc3ccncc3)[C@@H]2C1	none
O=C(c1ccc2ccccc2n1)N1CCC2(CC1)CC(Cc1cccc(F)c1)CCO2 (stereo not given)	none
Cc1cccc(N(C)c2nc3ccccc3c3nnc(C)n23)c1	Pf Dd2 growth 0.45µM
Cc1cn2nc(C(=O)NCc3cccnc3)cc2c(=O)[nH]1	none
Cn1nc(C2CCCN2)c2c(C(=O)NCC(F)(F)F)cc(C3CC3)nc21 (stereo not given)	none
COc1ccc(C(=O)N2C[C@@H](Oc3ccccc3)C[C@H]2C(=O)N2CCCC2)c(OC)c1	none
CCN1C(=O)c2ccccc2S(=O)c2ccc(C(=O)N3CCN(c4ccccc4)CC3)cc21 (stereo not given)	none
CCn1ncc(N2CCC(NC(=O)c3ccc4c(c3)OCO4)CC2)cc1=O	none
O=C(C1CN(c2cccc(Cl)c2)C(=O)N1)N1CCOCC1 (stereo not given)	none
COc1cccc(CNC(=O)C(C)(C)C2CCOCC2)c1OC	none
Cc1cccc([S+](=O)([O-])N(C)Cc2cccn2C)c1	none
COc1ccc(NC(=O)C2CC(=O)N(c3n[nH]c4cccc(F)c34)C2)cc1 (stereo not given)	none
O=C1CC(c2ccccc2)N(C(=O)CNC(=O)NC2CCCCC2)CCCCCCN1 (stereo not given)	none
CC(=O)N1CCC(C(=O)N2CCN(Cc3ccccc3)CC(O)C2)CC1 (stereo not given)	none
CC(=O)N1CCC2(CC1)CN(C(=O)CN(C)C)Cc1ccccc1O2	none
CCCCNC(=O)C1CCN(Cc2nc(-c3ccc(OC)c(OC)c3)oc2C)CC1	none
COc1ccc(-c2nc3ccccc3n3c(-c4cccc(C)c4)c4c(=O)n(C)c(=O)n(C)c4c23)cc1OC	Pf Dd2 growth 11.2µM
COc1ccc(-c2nc3c(c(=O)[nH]2)CCN(S(=O)(=O)C2CC2)C3)cc1	none
COc1ccc(Cn2c(C(=O)O)c(CNCc3ccc(OC)cc3OC)c3ccc(C)cc32)cc1	Pf Dd2 growth 6.31µM
CC(=O)c1ccc(NC(=O)CC2Nc3cccc4cccc(c34)NC2=O)cc1 (stereo not given)	none
CC(C)CCNC(=O)C1CC(=O)N(c2n[nH]c3cc(Br)ccc23)C1 (stereo not given)	none
COc1ccc(-c2noc(CC3CCN(C(=O)CCCc4ccccc4)CC3)n2)cc1	none
Cc1ccc(C)c(CSc2nc(-c3ccccc3F)nc3c2Cc2c(CO)cnc(C)c2O3)c1	Pf Dd2 growth 8.91µM
O=C1CC(c2ccccc2)N(S(=O)(=O)c2cccc(F)c2)CCCCCCN1 (stereo not given)	none
COc1ccccc1CC(=O)N1CCCc2ncc(C(=O)NCc3cccc(Cl)c3)cc21	none
COc1ccc(CNC(=O)c2cc(-c3ccc(Br)s3)nc3ccccc23)c(OC)c1	none
COC(=O)c1ccc2c(c1)N(Cc1ccc(Cl)cc1)C(=O)c1ccccc1S2	none
CCOc1ccccc1NC(=O)CSc1c2c(nc3ccc(Cl)cc13)CCCC2	none
Cc1oc(-c2ccc(Cl)cc2)nc1CN1CCC(C(=O)NCCCN2CCN(c3cccc(Cl)c3)CC2)CC1	none
COc1ccc(C[C@H](NC(=O)C2=C[C@@H](NC(=O)CS(=O)(=O)c3ccccc3)[C@@H](O)[C@H](O)C2)C(N)=O)cc1	none
COc1cc(OC)cc(OCc2nc3c(n2Cc2ccccc2)C(=O)N(Cc2cccc(Cl)c2)CCN3)c1	Pf Dd2 growth 7.9µM
COc1ccc(C(=O)Nc2ccc([C@H]3OCC(=O)N(Cc4nccn4C)[C@@H]3CO)cc2)cc1	none
COc1ccc(Cl)cc1C(=O)NC1CCN(C(=O)c2cc3c(=O)[nH]c(C)cn3n2)CC1	Pf Dd2 growth 5µM
CNC(=O)CCn1ncc2cc(OCc3ccccc3-c3cnc(OC)nc3)ccc21	none
Cc1cccc(CC(=O)Nc2c(C(=O)Nc3cccc(F)c3)oc3ccccc23)c1	none
Cc1cc(-c2ccccc2)nc(CN2CC[C@@](O)(C3CCC3)[C@H](C)C2)n1	Pf Dd2 growth 10µM
COc1cc2c(cc1OC)C(CNC(=O)Cc1ccccc1)N(C(=O)NC(C)C)CC2 (stereo not given)	none
Cc1cc(C(=O)N[C@H](C)c2c(-c3ccc(F)cc3)noc2C(=O)O)c(C)o1	none
O=C(Cc1n[nH]c(=O)c2ccccc12)NC1CCCc2c1[nH]c1ccccc21 (stereo not given)	none
COc1cccc(CN2C(=O)OC3(CCN(Cc4ccccc4OC)CC3)C2(C)c2cccnc2)c1 (stereo not given)	Pf Dd2 growth 1.1µM
CC(C)(C)c1cc(C[C@H]2CNCC[C@H]2CC(=O)N2CCC(Cc3ccccc3)CC2)no1	Pf Dd2 growth 7.9µM
CN1CC2(CCN(C(=O)CCCc3ccccc3)CC2)CC1C(=O)N1CCOCC1 (stereo not given)	Pf Dd2 growth 2.2µM
COc1cc2c(cc1OC)C(COc1ccccc1OC)N(C(=O)c1ccc(S(=O)(=O)N(C)C)cc1)CC2 (stereo not given)	none
CC(C)CC(NC(=O)C1=NNC(=O)CC1)c1nnc2n1CCNCC2 (stereo not given)	none
Cc1ccc(NC(=O)N2CCC(CCNC(=O)c3n[nH]c4ccccc34)CC2)cc1F	Pf Dd2 growth 3.98µM
O=C(NCc1ccncc1)c1ccc2c(c1)OCCN(c1ccccc1)C2	none
O=C(Nc1ccccc1CCc1ccccn1)C1CCN(c2cnn(Cc3ccccc3)c(=O)c2)C1 (stereo not given)	Pf Dd2 growth 4.47µM
O=C(C[C@H]1NC(=O)c2ccccc2NC1=O)Nc1ncc[nH]1	none
CC(C)CNC(=O)N1CC(c2noc(C3CCCN3CC3CC3)n2)C1 (stereo not given)	none
c1ccc(-c2nnc3ccc(-c4ccoc4)nn23)nc1	none
CSc1ccc(CNC(=O)C2CCN(c3cc(C(F)(F)F)ncn3)CC2)cc1	none
O=C(Nc1ccccc1)[C@H]1CN2CC[C@H]1C[C@@H]2Cn1cc(COc2ccccc2)nn1	none
CCc1nn(-c2ccc(F)cc2)c(Oc2ccccc2)c1CCC(=O)N1CCCC1	none
CCc1cccc(-n2c(=O)c3cccnc3n2CC(=O)Nc2ccc(F)c(C)c2)c1	Pf Dd2 growth 1.3µM
COc1cccc(N2C(=O)NC(=NC3CCCCC3)C23CCN(Cc2ccc(F)cc2)C3)c1 (stereo not given)	none
